Experimental data published in the supplement of paper PMC12669032.
Values without a mark were called inactive.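 Rule for the calls: active = AUC reduced over 20% with Padj below 0.05 in at least 2 of 3 replicates; inactive = otherwise.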

Experiments:
Experiment in all cases: growth AUC relative to DMSO control (median of replicates) (fraction); higher = more growth (less inhibition), active = hit call of the paper
Conditions in all cases: 20 µM; 24 h
Coprococcus comes = test system: Coprococcus comes
How it was run: (§1)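 Gut bacterial monocultures were grown anaerobically at 37 °C in mGAM, starting at OD600 0.05, with 20 µM compound (1% DMSO) in round-bottom 96-well plates under pierced gas-permeable seals. OD600 was read hourly for 24 h. Area under the growth curve (minimum OD set to 0) was normalised to the plate median of DMSO controls, or to row and column medians on the industrial chemical plate. The value is the median of three biological replicates grown on separate days.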

Escherichia coli ED1a = test system: Escherichia coli ED1a
How it was run: as §1

Escherichia coli IAI1 = test system: Escherichia coli IAI1
How it was run: as §1

Eubacterium rectale = test system: Eubacterium rectale
How it was run: as §1

[1] = test system: Fusobacterium nucleatum subsp. animalis
How it was run: as §1

Lactobacillus gasseri = test system: Lactobacillus gasseri
How it was run: as §1

Lactobacillus paracasei = test system: Lactobacillus paracasei
How it was run: as §1

Odoribacter splanchnicus = test system: Odoribacter splanchnicus
How it was run: as §1

[2] = test system: Parabacteroides distasonis
How it was run: as §1

Parabacteroides merdae = test system: Parabacteroides merdae
How it was run: as §1

SMILES	growth AUC (Coprococcus comes)	growth AUC (Escherichia coli ED1a)	growth AUC (Escherichia coli IAI1)	growth AUC (Eubacterium rectale)	growth AUC [1]	growth AUC (Lactobacillus gasseri)	growth AUC (Lactobacillus paracasei)	growth AUC (Odoribacter splanchnicus)	growth AUC [2]	growth AUC (Parabacteroides merdae)
CCCCCCCCCC[N+](C)(C)Cc1ccccc1.[Cl-]	0.9	1	0.969	0.91	1.02	0.712	1.06	0.926	0.847	0.91
CCOC(=O)Cc1[nH]nc2ccc(Cl)cc12	0.976	1.02	1	1.03	1.08	1.02	0.917	1.08	0.983	1.03
CCCCOC(=O)COc1ccc(Cl)cc1Cl	0.991	0.981	1.03	0.979	1.08	1.06	0.839	0.946	0.994	0.979
CN(C)C(=O)SCCCCOc1ccccc1	0.968	0.98	0.962	1.12	0.958	1.01	0.975	0.981	0.938	0.961
CCc1cc(C(=O)O)cc(CC)c1C1C(=O)N2CCOCCN2C1=O	1	1.02	1.02	1.01	1.11	1.11	1.04	1.13	0.99	1.04
COC(=O)c1ccccc1S(=O)(=O)NC(=O)Nc1nc(OC(F)F)cc(OC(F)F)n1	1	1.02	1.01	0.964	0.957	1.19	1.04	0.99	1.04	1
CC(=O)CC(c1ccccc1)c1c(O)c2ccccc2oc1=O (stereo not given)	1.01	0.967	0.982	0.963	1.02	0.957	0.943	0.927	0.907	1.01
CNC(=O)Sc1ccc(OS(C)(=O)=O)cc1	1.02	1.01	1.02	1.54	1.09	0.933	0.953	0.864	0.817	0.938
C#CCOC(=O)[C@@H](C)Oc1ccc(Oc2ncc(Cl)cc2F)cc1	0.978	1.01	0.987	0.982	0.903	0.962	0.997	0.982	1	0.979
CCOC(=O)C1=NOC(c2ccccc2)(c2ccccc2)C1	0.974	0.974	0.997	0.932	0.956	0.99	1.06	0.944	1.14	0.948
CCOC(=O)NCCOc1ccc(Oc2ccccc2)cc1	0.954	1	0.976	0.956	0.943	1.03	0.949	0.931	0.932	0.974
Cl.NCCO/C=C/[C@H](N)C(=O)O	0.947	1.03	1.02	1.08	0.981	0.853	1.02	0.8	0.828	1.01
COC(=O)c1ccc(C)cc1C1=NC(C)(C(C)C)C(=O)N1 (racemic)	0.993	0.969	0.97	1.03	0.916	0.931	0.959	1.07	1.03	0.976
COc1cc(OC)nc(Sc2cccc3c2C(=O)OC3C)n1 (stereo not given)	1	0.984	0.999	1.02	0.965	1.06	1	1.09	0.904	0.968
COC(=O)C(C)Oc1ccc(Oc2ccc(C(F)(F)F)cn2)cc1 (stereo not given)	0.977	1.02	1.02	1.06	1.12	0.958	0.98	1.02	0.821	0.963
COC1CCC2(CC1)NC(=O)C(c1cc(C)ccc1C)=C2O (stereo not given)	1.02	1.03	1.02	1.13	1.13	0.95	1.05	1.05	1.01	1.08
FC(F)(F)C(=NOCC1OCCO1)c1ccc(Cl)cc1	1.02	1.01	1.04	1.06	1.08	1.01	1.07	1.04	1	1.03
CC(C)(C)C(=O)C(Oc1ccc(Cl)cc1)n1ccnc1 (stereo not given)	0.629 (active)	1.03	0.994	0.414 (active)	1.02	0.918	0.971	0.994	0.938	0.96
COC(=O)[C@@H](C)Oc1ccc(Oc2ncc(C(F)(F)F)cc2Cl)cc1	1.02	1.02	1.01	1.05	1.06	0.889	1.04	0.946	0.913	1.01

SMILES	growth AUC (Coprococcus comes)	growth AUC (Escherichia coli ED1a)	growth AUC (Escherichia coli IAI1)	growth AUC (Eubacterium rectale)	growth AUC [1]	growth AUC (Lactobacillus gasseri)	growth AUC (Lactobacillus paracasei)	growth AUC (Odoribacter splanchnicus)	growth AUC [2]	growth AUC (Parabacteroides merdae)
CCCN(CCOc1c(Cl)cc(Cl)cc1Cl)C(=O)NC=O	0.965	1.04	0.993	1.02	1.01	1.09	0.9	0.956	0.925	0.991
O=C(O)[C@@H](S)[C@@H](S)C(=O)O	1.03	1.02	1.03	1.18	1.05	0.993	1.02	0.985	1.04	1.04
COCCN(C(=O)CO)c1c(C)cccc1C(=O)O	0.972	0.976	0.956	1.09	0.968	0.811	0.996	1	0.904	0.986
COC(=O)COc1ccc(Cl)cc1C	1.04	0.969	1.01	0.979	1.03	1.01	1.03	1.01	1.01	1.03
CN(C)C(=O)Nc1ccc(Oc2ccc(Cl)cc2)cc1	0.938	0.95	0.938	1.24	0.849	0.926	1.08	1.1	0.937	0.918
Cc1[nH]n(C)c(=O)c1C(=O)c1ccc(C(F)(F)F)cc1S(C)(=O)=O	0.991	1.01	1.08	0.972	1.01	1.02	1.03	1.02	1.04	0.974
O=C(O)Cc1cccc2ccccc12	0.941	0.959	0.991	1.02	1.01	0.949	1.02	0.953	0.987	1.01
CC(=O)Oc1c(Cl)c(Cl)c(Cl)c(Cl)c1Cl	0.953	0.936	0.808	0.942	0.782	0.871	1.05	0.548 (active)	0.542 (active)	0.558 (active)
COc1nc(N)nc(C(F)(F)F)n1	1.05	0.998	1	0.958	1.04	1.08	0.964	1.01	1.03	1.02
CCOC(=O)c1cnn(C)c1S(=O)(=O)NC(=O)Nc1nc(OC)cc(OC)n1	0.991	1.02	1.01	1.08	1.09	1.1	1.02	0.759	1.03	1.02
CC(C)(SC(=O)N1CCCCC1)c1ccccc1	0.998	1.01	1.01	1.02	1.07	1.01	1.02	1	0.778 (active)	0.965
CC(C)C1C2CCC1c1c(NC(=O)c3cn(C)nc3C(F)F)cccc12 (stereo not given)	0.966	1	0.957	0.971	0.906	0.702	0.965	0.758	0.533 (active)	0.862
c1ccc(Sc2ccccc2)cc1	1.02	1.03	0.967	1.02	1.08	1.1	1.04	0.503	1.01	1
Cc1nc(C(F)(F)F)c(C(=O)Nc2c(Br)cc(OC(F)(F)F)cc2Br)s1	1.06	1.02	1.02	0.852	1.09	1.15	1.1	0.942	0.944	1
NC(=O)C1CO1 (stereo not given)	0.93	0.957	0.946	0.989	0.923	0.995	1.02	0.949	0.895	0.946
COCCCNc1nc(NC(C)C)nc(SC)n1	0.963	1.01	0.986	0.914	0.904	1.04	0.943	0.954	1.01	0.992
CCC/C(=N\OCC)C1=C(O)CC(C2CCCSC2)CC1=O (stereo not given)	1.03	0.988	1.01	1.14	1.03	0.907	0.986	1.01	0.81	1.04
N[C@@H](Cc1cc(I)c(Oc2cc(I)c(O)c(I)c2)c(I)c1)C(=O)O	0.906	0.959	0.941	1.04	0.838	0.87	0.886	0.957	0.921	0.949
Cc1cccc(C)c1N(CCSCC(O)C(=O)[O-])C(=O)CO.[Na+] (stereo not given)	1.04	0.977	0.97	1.07	0.984	0.849	0.95	1.01	0.927	0.99

SMILES	growth AUC (Coprococcus comes)	growth AUC (Escherichia coli ED1a)	growth AUC (Escherichia coli IAI1)	growth AUC (Eubacterium rectale)	growth AUC [1]	growth AUC (Lactobacillus gasseri)	growth AUC (Lactobacillus paracasei)	growth AUC (Odoribacter splanchnicus)	growth AUC [2]	growth AUC (Parabacteroides merdae)
CC(C)c1cccc2c(=O)c3ccccc3sc12	0.979	1.03	1.04	1	1.19	0.968	1.05	1.05	0.952	0.885
C#CCOc1cc(-n2nc(C(C)(C)C)oc2=O)c(Cl)cc1Cl	0.991	0.971	0.996	1.09	0.926	0.831	0.958	0.904	0.392 (active)	0.951
Cc1c(Br)c2ccc(F)cc2n1S(=O)(=O)c1ncn(S(=O)(=O)N(C)C)n1	1.03	0.999	1.11	0.989	1.08	1.04	0.981	0.957	0.861	0.949
COC(=O)c1c(Cl)nn(C)c1S(=O)(=O)NC(=O)Nc1nc(OC)cc(OC)n1	1	1.01	1.01	1	1.09	0.882	1.03	0.999	1.01	0.99
COC(=O)CSc1cc(N=c2sc(=O)n3n2CCCC3)c(F)cc1Cl	0.999	1.02	0.963	1.12	1.03	0.862	0.974	1.01	0.796	0.967
[O-][n+]1nc(-n2ccnc2)nc2ccc(Cl)cc21	1.04	0.95	0.956	1.12	1.06	0.831	1.01	1.03	0.897	1.02
CNC(=O)Nc1nc2ccccc2s1	1.01	0.999	0.984	1.03	1	0.944	0.953	1.05	0.984	1.03
CCc1cccc(C)c1N(C(=O)C(=O)O)[C@@H](C)C(=O)O	1.02	1.01	0.988	1.12	1.03	0.853	1.01	0.95	0.809	1.03
COCC(=O)N(c1c(C)cccc1C)C(C)C(=O)O (stereo not given)	1.01	1	1.01	1.09	1.15	1.04	1.02	1.01	1.01	1.05
COc1cc(OC)nc(NC(=O)NS(=O)(=O)Nc2ccccc2C(=O)N(C)C)n1	0.994	0.981	0.992	0.972	0.94	1.03	0.939	0.997	1.03	1.02
COCC(=O)N(c1c(C)cccc1C(=O)O)C(C)C(=O)O (stereo not given)	1.01	0.986	0.978	0.949	0.879	1.07	0.734	1.1	1.01	0.989
O=[N+](Nc1ccccc1)c1ccccc1	0.959	0.993	0.955	0.921	0.978	0.973	1.04	0.973	0.976	0.986
C[C@@]1(c2ccccc2)NC(=O)N(Nc2ccccc2)C1=O	1.03	1.02	1.01	0.948	1	1.05	0.955	0.993	1.02	0.996
c1ccc2cc3c(ccc4ccccc43)cc2c1	1	0.999	0.994	1.08	1.01	0.969	1	0.992	0.961	0.995
COC(=O)C(C)Oc1ccc(Cl)cc1Cl (stereo not given)	1.01	1.01	0.988	1.14	0.95	0.991	1.01	1.11	0.996	1.01
N#CC(=NOCC1OCCO1)c1ccccc1	1.01	0.971	0.982	1.06	0.99	0.962	1.01	1.11	0.981	0.931
CC(C)NS(=O)(=O)NC(=O)c1cc(-n2c(=O)cc(C(F)(F)F)[nH]c2=O)c(F)cc1Cl	0.998	1.02	1.03	1.01	1.03	0.974	0.991	0.977	1.05	0.983
Nc1cccc(O)c1	1.06	1.01	1.01	0.984	1	1.04	0.94	0.975	0.993	1
c1ccc(CNc2ncnc3nc[nH]c23)cc1	1.06	0.989	1.01	1.16	0.943	0.956	1.03	1.03	1.05	1.02
